Screening results: PubChem BioAssay, National Center for Advancing Translational Sciences (NCATS)
A selection: hits, their analogues and other compounds. The true share with any hit is near 14%.
NS1 function inh: blocks influenza NS1 protein function. Potency, µM (doses to about 46.1 µM). 0.4% of 270,000 active; calls by dose curve; further: actives are rising curves; nearly all actives have a fitted effect of over 50% in size
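S. cerevisiae expressing influenza A NS1, grown in glucose, washed, then diluted 1:100 into pH 6.0 -URA galactose medium with 23 nl compound. Growth recovery read as OD600; NS1-free strain serves as control.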
LmPK inh: LmPK (Leishmania mexicana) enzyme inhibition; 0.37% of 290,000 active; Potency, µM (doses to about 57.5 µM), hits mostly inhibitors; AID 1721; purified LmPK, Kinase-Glo ATP luminescence, 1 h
Target sequence (Q27686 whole entry, looked up): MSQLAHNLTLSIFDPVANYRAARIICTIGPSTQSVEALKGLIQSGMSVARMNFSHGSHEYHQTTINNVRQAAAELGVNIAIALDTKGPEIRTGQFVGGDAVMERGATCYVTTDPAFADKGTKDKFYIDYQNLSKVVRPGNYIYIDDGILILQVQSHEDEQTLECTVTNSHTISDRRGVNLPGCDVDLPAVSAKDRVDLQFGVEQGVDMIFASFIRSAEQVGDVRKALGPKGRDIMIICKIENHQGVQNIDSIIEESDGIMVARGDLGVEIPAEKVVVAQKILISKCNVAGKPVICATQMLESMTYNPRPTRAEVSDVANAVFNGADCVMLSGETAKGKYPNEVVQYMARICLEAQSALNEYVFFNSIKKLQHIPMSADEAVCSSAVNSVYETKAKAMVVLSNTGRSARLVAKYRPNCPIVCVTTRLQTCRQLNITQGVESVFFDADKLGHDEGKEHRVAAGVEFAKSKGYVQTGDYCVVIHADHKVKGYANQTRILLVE
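ATP generated from ADP (0.1 mM) and PEP (0.5 mM) by 0.1 nM LmPK over 1 h at room temperature (pH 7.2 imidazole buffer) was detected by coupled luciferase luminescence. Values were normalized to uninhibited and no-enzyme wells.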
FBPA Giardia inh: inhibitors of Giardia lamblia fructose-1,6-bisphosphate aldolase; Potency, µM (highest dose often 59.6 µM), actives largely listed as inhibitors; 0.71% of 290,000 active; purified Giardia FBPA; AID 2451; further: nearly all actives have a fitted effect of over 55% in size
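Giardia FBPA (40 nM reagent) was preincubated 10 min at RT with compound (up to 57.5 uM final), then substrate plus GAPDH/TPI/NAD/arsenate coupling system with diaphorase/resazurin was added; resorufin fluorescence (525/598 nm) was read after 20 min.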
CHX counter: affects cycloheximide protein synthesis inhibition readout, counter-screen. cell reporter, cycloheximide protein synthesis inhibition counterscreen. max response, %. 12% of 300,000 active; in the data active means max response mostly above about 13%, no sharp cut-off; inactive means mostly below about 14%; further: read at 38.3 µM for the half of the compounds with a filed dose
Shiga toxin inh: inhibitors of Shiga toxin in Vero cells; Vero cells, Shiga toxin protein synthesis inhibition reporter; inhibition, % at 38.7 µM; 9.2% of 290,000 active; in the data active means inhibition mostly above about 28%, no sharp cut-off; inactive means mostly below about 43%
LmPK inh confirm: Confirms inhibition of Leishmania mexicana pyruvate kinase | purified LmPK, Kinase-Glo ATP luminescence, 1 h | 40% of 150 active | Potency, µM (highest dose often 57.5 µM), actives largely listed as inhibitors | shares compounds with LmPK inh;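 active means compounds giving a full or partial concentration-response curve, as inhibitors or activators; inconclusive means weak, top-dose-only or unclear curve responses; inactive means no response at any tested dose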
Each line names hits and unclear results; the compound was inactive in the other large screens (follow-up assays come after a bar, where shown). Unless noted, the call rests on the fitted dose curve; in most records, active means well fitted curve in the direction sought with a large enough effect; inconclusive means small, poorly fitted or top-dose-only effect, or another doubt; inactive means no such curve, though single readings can be large; an effect the other way counts as inactive or inconclusive.

CC(=O)Nc1ccc(C(=O)NNC(=O)CCc2ccccc2)cc1	none | LmPK inh confirm inactive
COc1cccc(-c2nc3ccccc3s2)c1	LmPK inh 10µM, CHX counter 37.7, Shiga toxin inh 74.1 | LmPK inh confirm inconclusive
Nc1ncnc2c1ccn2[C@@H]1O[C@H](CO)[C@@H](O)[C@H]1O	none (no result: NS1 function inh, LmPK inh)
CN(Cc1ccon1)Cc1cn(C)nc1-c1cccc(Cl)c1	LmPK inh 12.6µM, FBPA Giardia inh inconclusive, CHX counter 33.4 | LmPK inh confirm inactive
CC(C)Oc1cc(C(=O)NC2CCCCC2)c2ccccc2n1	none (no result: FBPA Giardia inh)
Cc1ccc(-c2nnc(N(C)C(=O)c3cccnc3)s2)cc1	CHX counter 33.8 (no result: FBPA Giardia inh) | LmPK inh confirm inactive
O=C1c2ccccc2C(=O)C1c1ccnc2ccccc12	LmPK inh 7.08µM, CHX counter 37.5, Shiga toxin inh 92.7 | LmPK inh confirm inconclusive
Cc1occc1C(=O)O/N=C(\N)c1ccccc1	LmPK inh 3.55µM, CHX counter 50.6, Shiga toxin inh 72.4 | LmPK inh confirm 10.3µM
CCOC(=O)C(C(C)=O)c1c(Br)c(O)c(O)c2c(C(=O)c3ccc(C)cc3)coc12 (centres undefined)	LmPK inh 5.62µM, FBPA Giardia inh inconclusive, CHX counter 18.9 | LmPK inh confirm inactive
c1ccc2nc(-c3nc4ccccc4[nH]3)ccc2c1	LmPK inh 4.47µM, CHX counter 14.3 | LmPK inh confirm 9.19µM
Cc1cccc(C(=O)NC2CCN(C(=S)NCc3ccco3)CC2)c1	none | LmPK inh confirm inactive
Cn1c(-c2ccc(Br)cc2)cnc1NCc1cccnc1	none (no result: FBPA Giardia inh) | LmPK inh confirm inactive
O=C(Nc1cccc(O)c1)C(=O)Nc1ccccn1	LmPK inh 7.94µM, CHX counter 15.9 | LmPK inh confirm 20.6µM
CC(C)C(NC(=O)c1ccc2c(c1)OCO2)C(=O)N/N=C\c1ccco1 (centres undefined)	none | LmPK inh confirm inactive
Cc1ccc(Oc2ccccc2/C=C2\SC(=O)N(C)C2=O)cc1	none | LmPK inh confirm inactive
O=C(O)[C@@H]1[C@H](C(=O)O)[C@]2(Cl)C(Cl)=C(Cl)[C@@]1(Cl)C2(Cl)Cl	none (no result: LmPK inh, FBPA Giardia inh, CHX counter, Shiga toxin inh)
O=C(Nc1ccccc1)OCCN1CCN(Cc2ccccc2)CCC1=O	none
Cc1ccc(C)c(/C(O)=C2/C(=O)C(=O)N(CCN3CCOCC3)C2c2ccco2)c1 (centres undefined)	NS1 function inh inconclusive | LmPK inh confirm inactive
COc1ccc(-c2cc3nc(C)cc(N)n3n2)cc1	LmPK inh 3.55µM, CHX counter 14.5 | LmPK inh confirm 5.8µM
NCCc1nc(-c2nc(C(=O)O)cs2)cs1	none (no result: LmPK inh, FBPA Giardia inh, CHX counter, Shiga toxin inh)
CC(C)=NOCc1cccc(-c2cc(-c3ccccc3)no2)c1	none (no result: NS1 function inh, LmPK inh, CHX counter, Shiga toxin inh)
CCOc1ccc(CN(C)C(C)C(=O)NCCc2ccc(F)cc2)cc1 (centres undefined)	none
COC(=O)CSC1=NS(=O)(=O)c2ccccc21	LmPK inh 5.01µM | LmPK inh confirm inconclusive
Cc1ccc(Cn2ccc(NC(=O)c3cc(-c4ccc(F)cc4)on3)n2)cc1	none
COc1ccc(C(=O)COC(=O)c2ccc(NC(C)=O)cc2)cc1[N+](=O)[O-]	none
NC[C@@H]1O[C@@H](O[C@H]2[C@H](O)[C@@H](O[C@@H]3O[C@@H](CO)[C@H](O)[C@@H](N)[C@@H]3O)[C@H](N)C[C@@H]2N)[C@@H](O)[C@H](O)[C@H]1O	none (no result: NS1 function inh, LmPK inh)
CCN1CCN(C(C)CCc2ccccc2)CC1 (centres undefined)	FBPA Giardia inh inconclusive
O=c1c2ccccc2cnn1-c1nc2ccccc2[nH]1	LmPK inh 2.24µM (no result: NS1 function inh) | LmPK inh confirm 3.26µM
C#CCNC(=O)c1cc2sccc2n1C	none
CO[C@@H](CCO)C[C@H]1O[C@H](C(=O)OC(C)C)CC[C@@H]1C	none (no result: NS1 function inh, LmPK inh, CHX counter, Shiga toxin inh)
Fc1ccccc1CNCCc1ccc2c(c1)OCO2	FBPA Giardia inh inconclusive
O=C(NCCOc1ccccc1)C1CCC(=O)N(C2CCCCCC2)C1 (centres undefined)	none
Cc1c(C(=O)O)cccc1-c1ccc(/C=C2\SC(=O)NC2=O)o1	NS1 function inh inconclusive, FBPA Giardia inh inconclusive
COC(=O)CNC(=O)C1(C)C=CC2(CCCCC2)N1C(=O)OC (centres undefined)	none (no result: NS1 function inh, LmPK inh, CHX counter, Shiga toxin inh)
CC(=O)Nc1cccc(/C(C)=N/NC(=O)c2ccc(NS(=O)(=O)c3cccs3)cc2)c1	none
Cc1ccc(C(=O)NNC(=O)CSc2nnc(-c3ccncc3)n2-c2ccc(C)cc2)cc1	none | LmPK inh confirm inactive
O=C(CSc1nnc(-c2ccccc2)c(-c2ccccc2)n1)Nc1ncc(Cl)cc1Cl	CHX counter 18, Shiga toxin inh 34
CCc1n[nH]c(=S)n1/N=C/c1ccc2c(c1)OCO2	none | LmPK inh confirm inactive
COc1ccc([N+](=O)[O-])cc1C1NN=C(c2ccccc2O)S1 (centres undefined)	none
Cc1cc(C)c(S(=O)(=O)n2ccc(-c3ccc(OCCN(C)c4ccccn4)cc3)n2)c(C)c1	none | LmPK inh confirm inactive
Nc1ncnc2c1ncn2[C@@H]1O[C@H](COP(=O)(O)O)[C@@H](O)[C@H]1O	LmPK inh 10µM | LmPK inh confirm 6.51µM
COC(=O)c1cccc(NC(=O)COC(=O)CSc2nc(C)cc(C)n2)c1	none
Nc1ncnc2c1ncn2C1OC(COP(=O)(O)O)C(O)C1O (centres undefined)	LmPK inh 15.8µM | LmPK inh confirm 5.8µM
CC1CCCN(C2(O)C(=O)Nc3ccc(Cl)cc32)C1 (centres undefined)	none
COc1ccc(N2CCN(C(=O)CCS(=O)(=O)c3ccc4c(c3)CCN4C(=O)C3CC3)CC2)cc1	none (no result: FBPA Giardia inh)
COC1(C#CC2C=CC(OC(C)=O)C(COC(C)=O)O2)CCCCC1 (centres undefined)	none (no result: NS1 function inh, LmPK inh, CHX counter, Shiga toxin inh)
CS(=O)(=O)N(CC(=O)N1CCc2ccccc2C1)c1ccccc1Br	none
O=C(c1ccc(C(F)(F)F)cc1)C1CCCN(C(=O)CCn2cncn2)C1 (centres undefined)	none
Cc1cc(O)c(-c2cc(O)c(C)cc2O)cc1O	LmPK inh 0.708µM, FBPA Giardia inh 15.8µM, CHX counter 10.3 | LmPK inh confirm inconclusive
CC(C)CNC(=S)N1CCC(Cc2ccccc2)CC1	none
Cc1ccnc(N2C(=O)c3ccccc3C2=O)c1	none | LmPK inh confirm inactive
CC(=O)c1cc(C#N)c(Oc2ccc(F)cc2)nc1C	none | LmPK inh confirm inactive
CC(=C/c1ccco1)/C=N/NC(=O)c1ccncc1	FBPA Giardia inh inconclusive
COC(=O)C1=C(C)NC2=C(C(=O)C(C(=O)OC)C(c3ccc(OC)cc3)C2)C1c1ccccn1 (centres undefined)	none | LmPK inh confirm inactive
CC[C@H](C)N	none (no result: NS1 function inh, LmPK inh)
CCc1ccc(NC(=O)COC(=O)c2ccc(Cl)c(S(=O)(=O)N3CCCCCC3)c2)cc1	none
Cn1ccsc1=NC(=O)c1ccccc1OC(F)F	none (no result: FBPA Giardia inh)
CN(C)C(=O)Oc1ccnc2cc(Cl)ccc12	none
O=C(CCNC(=O)C1CCN(S(=O)(=O)c2ccccc2)CC1)NCc1ccccc1Cl	none (no result: FBPA Giardia inh)
Fc1ccc(-c2nc3n(n2)Cc2ccccc2-3)cc1	LmPK inh 3.55µM, CHX counter 42.2, Shiga toxin inh 66.2 | LmPK inh confirm inconclusive
Cn1cc(CN(Cc2ccccc2)C[C@@H]2CCC(=O)N2)c(-c2ccccc2F)n1	none | LmPK inh confirm inactive
